Data taken from PubChem BioAssay (Tox21).
Several values for one entry are separate records, joined by “and”; a condition that tells them apart may be missing. Equal values may be shown once. Results filed as inconclusive are left out. Some structures have more than one record in an assay (separate samples or runs), and their calls can disagree. Activity calls are given as the source filed them. Unless noted, calls follow the shape of the dose curve; as a rule, active = well fitted curve in the direction sought with a large enough effect in the repeat runs; inconclusive = weak or mixed curves; inactive = no such curve, though single readings can be large; an effect the other way counts as inactive or inconclusive.

Assays:
[1] = qHTS assay to identify small molecule agonists of the peroxisome proliferator-activated receptor delta (PPARd) signaling pathway - cell viability counter screen (AID 743211); also: nearly all actives have a fitted effect of over 55% in size; also: potency is read from the fitted curve at half-maximal effect
Summary of the method: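 Viability was measured as CellTiter-Glo luminescence (30 min, room temperature) in the same wells as the beta-lactamase readout. GeneBLAzer PPARd UAS-bla HEK293H cells received compound after 5 h plating and were incubated 17 h at 37 C.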

[2] = qHTS assay to identify small molecule antagonists of the peroxisome proliferator-activated receptor delta (PPARd) signaling pathway - cell viability counter screen (AID 743213); also: nearly all actives have a fitted effect of over 50% in size; also: potency is read from the fitted curve at half-maximal effect
Summary of the method: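 Cytotoxicity counter screen: CellTiter-Glo luminescence read 30 min after addition, in the same wells as the reporter assay. There, PPARd UAS-bla HEK293H cells (3000/well) were treated 17 h at 37 C with compound and 300 nM L165041.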

[3] = qHTS assay to identify small molecule agonists of the farnesoid-X-receptor (FXR) signaling pathway - cell viability counter screen (AID 743218); also: nearly all actives have a fitted effect of over 45% in size; also: potency is read from the fitted curve at half-maximal effect
Summary of the method: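 Quantitative HTS counter screen measuring ATP-based viability via CellTiter-Glo luminescence in HEK 293T cells carrying a UAS-driven beta-lactamase reporter, after 16 h compound exposure at 37 C.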

[4] = qHTS assay to identify small molecule antagonists of the farnesoid-X-receptor (FXR) signaling pathway - cell viability counter screen (AID 743221; active = well fitted cell-killing curve with a large enough effect in the repeat runs, not every such curve was filed as active; also: nearly all actives have a fitted effect of over 50% in size; also: potency is read from the fitted curve at half-maximal effect)
Summary of the method: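 Cytotoxicity counter screen run in the FXR-bla reporter wells: HEK 293T cells exposed to compound with 50 uM (final) chenodeoxycholic acid for 16 h, 37 C, then viability measured by CellTiter-Glo luminescence after 30 min, room temperature.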

[5] = target: Vitamin D3 receptor (Homo sapiens) (UniProt P11473); assay: qHTS assay to identify small molecule antagonists of the vitamin D receptor (VDR) signaling pathway (AID 743223; active = well fitted inhibition curve with a large enough effect in the signal ratio in the repeat runs, not every such curve was filed as active; the % refers to the signal ratio; also: potency is read from the fitted curve at half-maximal effect)
Chain of Vitamin D3 receptor (Homo sapiens) (P11473 whole entry, looked up): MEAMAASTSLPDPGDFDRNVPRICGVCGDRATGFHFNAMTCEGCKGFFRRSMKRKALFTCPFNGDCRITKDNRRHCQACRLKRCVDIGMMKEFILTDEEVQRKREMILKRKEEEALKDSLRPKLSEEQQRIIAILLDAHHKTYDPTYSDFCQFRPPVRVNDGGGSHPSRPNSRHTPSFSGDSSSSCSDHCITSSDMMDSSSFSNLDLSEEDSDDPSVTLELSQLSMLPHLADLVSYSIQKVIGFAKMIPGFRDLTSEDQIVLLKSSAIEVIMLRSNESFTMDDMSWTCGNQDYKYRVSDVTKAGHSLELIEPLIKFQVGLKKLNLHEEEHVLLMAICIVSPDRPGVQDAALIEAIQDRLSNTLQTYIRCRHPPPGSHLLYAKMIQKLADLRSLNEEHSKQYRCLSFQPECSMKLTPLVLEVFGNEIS
Summary of the method: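 Antagonist mode: compound added to VDR-bla cells alongside agonist 1alpha,25-dihydroxyvitamin D3 (3 nM final), incubation 16 h at 37C. Read-out is LiveBLAzer FRET fluorescence, 2 h at room temperature.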

[6] = qHTS assay to identify small molecule agonists of the vitamin D receptor (VDR) signaling pathway - cell viability counter screen (AID 743224); also: nearly all actives have a fitted effect of over 50% in size; also: potency is read from the fitted curve at half-maximal effect
Summary of the method: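 CellTiter-Glo viability readout on VDR-bla cells, measured after 16 h of compound treatment at 37C in the same wells.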

[7] = qHTS assay to identify small molecule agonists of the NFkB signaling pathway - cell viability counter screen (AID 1159515; calls by dose curve; also: nearly all actives have a fitted effect of over 55% in size; also: potency is read from the fitted curve at half-maximal effect)
Summary of the method: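 Tox21 library compounds were tested for cytotoxicity against NFkB-bla ME-180 cells during a 5 hr exposure at 37 C. CellTiter-Glo luminescence served as the viability read-out.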

[8] = qHTS assay to identify small molecule agonists of the endoplasmic reticulum stress response signaling pathway (AID 1159516; active = well fitted activation curve with a large enough effect in the signal ratio in the repeat runs, not every such curve was filed as active; the % refers to the signal ratio)
Summary of the method: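 Fluorescence at 460 and 530 nm (405 nm excitation) reports beta-lactamase from an ER stress response element in HeLa cells treated 5 hr at 37 C.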

[9] = qHTS assay to identify small molecule agonists of the endoplasmic reticulum stress response signaling pathway - cell viability counter screen (AID 1159517; calls by dose curve; also: nearly all actives have a fitted effect of over 50% in size; also: potency is read from the fitted curve at half-maximal effect)
Summary of the method: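 Steps: seed 1,500 ESRE-bla HeLa cells per well; incubate overnight at 37 C, 5% CO2; add compounds in DMSO for 5 hr; run FRET substrate 2 hr RT; add CellTiter-Glo, wait 30 min, read luminescence.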

[10] = qHTS assay to identify small molecule antagonists of the retinoid-related orphan receptor gamma (ROR-gamma) signaling pathway - cell viability counter screen (AID 1159520); also: nearly all actives have a fitted effect of over 50% in size; also: potency is read from the fitted curve at half-maximal effect
Summary of the method: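 Tet-on ROR gamma CHO cells were given compounds for 2 hr, then doxycycline hyclate at 1 uM final, and incubated 16 hr at 37 C. Viability was measured as ATP content by CellTiter-Glo luminescence.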

[11] = qHTS assay to identify small molecule agonists of the AP-1 signaling pathway - cell viability counter screen (AID 1159525; calls by dose curve; also: nearly all actives have a fitted effect of over 55% in size; also: potency is read from the fitted curve at half-maximal effect)
Summary of the method: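 Same-well cytotoxicity counter screen of the Tox21 10K library in ME-180 cells. The readout is ATP-dependent luminescence after 5 h compound treatment. Data are normalised to DMSO and tetra n-octyl ammonium bromide controls.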

[12] = qHTS assay to identify small molecule agonists of the AP-1 signaling pathway (AID 1159526; calls by dose curve)
[13] = target: Retinoic acid receptor RXR-alpha (Homo sapiens) (UniProt P19793); assay: qHTS assay to identify small molecule agonists of the RXR signaling pathway (AID 1159527; calls by dose curve; also: nearly all actives have a fitted effect of over 35% in size; also: potency is read from the fitted curve at half-maximal effect)
Chain of Retinoic acid receptor RXR-alpha (Homo sapiens) (P19793 whole entry, looked up): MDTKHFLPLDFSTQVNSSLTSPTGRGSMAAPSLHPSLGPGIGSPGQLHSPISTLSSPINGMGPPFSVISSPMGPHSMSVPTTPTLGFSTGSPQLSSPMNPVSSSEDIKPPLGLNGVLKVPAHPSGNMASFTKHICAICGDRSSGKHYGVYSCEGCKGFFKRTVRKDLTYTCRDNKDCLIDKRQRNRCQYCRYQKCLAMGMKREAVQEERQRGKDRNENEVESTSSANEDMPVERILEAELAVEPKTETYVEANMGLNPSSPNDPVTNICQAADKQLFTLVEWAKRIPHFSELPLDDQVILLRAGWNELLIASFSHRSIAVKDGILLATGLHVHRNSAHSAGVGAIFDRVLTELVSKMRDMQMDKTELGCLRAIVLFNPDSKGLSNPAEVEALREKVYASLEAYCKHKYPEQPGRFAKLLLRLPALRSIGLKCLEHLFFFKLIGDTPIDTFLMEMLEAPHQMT
Summary of the method: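 Agonist-mode beta-lactamase reporter assay: HEK 293T RXR-alpha-UAS-bla cells treated 16 hr at 37 C with compounds, 9-cis retinoic acid as positive control. LiveBLAzer FRET substrate, 405 nm excitation, 460/530 nm emission.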

[14] = target: Vitamin D3 receptor (Homo sapiens) (UniProt P11473); assay: qHTS assay to identify small molecule agonists of the vitamin D receptor (VDR) signaling pathway (AID 743222; calls by dose curve)
Summary of the method: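 Tox21 cell reporter format: VDR-bla line, 16 h compound exposure in 5% CO2 at 37C, then fluorescence intensity after 2 h with LiveBLAzer B/G FRET substrate.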

[15] = qHTS assay to identify small molecule antagonists of the vitamin D receptor (VDR) signaling pathway - cell viability counter screen (AID 743225); also: nearly all actives have a fitted effect of over 50% in size; also: potency is read from the fitted curve at half-maximal effect
Summary of the method: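 Cytotoxicity counter screen read by CellTiter-Glo luminescence (30 min, room temperature) in the same wells as the VDR-bla antagonist readout. HEK 293T VDR-UAS-bla cells had 16 h at 37C with compound and 3 nM (final) 1-alpha,25-dihydroxyvitamin D3, then 2 h with FRET substrate.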

[16] = target: Peroxisome proliferator-activated receptor delta (Homo sapiens) (UniProt Q03181); assay: qHTS assay to identify small molecule agonists of the peroxisome proliferator-activated receptor delta (PPARd) signaling pathway (AID 743212; calls by dose curve)
Chain of Peroxisome proliferator-activated receptor delta (Homo sapiens) (Q03181 whole entry, looked up): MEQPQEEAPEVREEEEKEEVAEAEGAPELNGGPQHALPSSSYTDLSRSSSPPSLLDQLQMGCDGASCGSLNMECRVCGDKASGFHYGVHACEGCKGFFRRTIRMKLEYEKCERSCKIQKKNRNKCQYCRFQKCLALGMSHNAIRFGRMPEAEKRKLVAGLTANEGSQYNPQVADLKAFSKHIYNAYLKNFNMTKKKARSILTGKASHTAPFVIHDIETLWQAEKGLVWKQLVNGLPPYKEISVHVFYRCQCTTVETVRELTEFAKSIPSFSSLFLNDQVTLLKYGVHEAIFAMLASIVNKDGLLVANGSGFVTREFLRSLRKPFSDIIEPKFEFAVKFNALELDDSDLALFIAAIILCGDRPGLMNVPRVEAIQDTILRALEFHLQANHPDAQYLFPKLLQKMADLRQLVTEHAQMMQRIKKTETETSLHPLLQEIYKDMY
Summary of the method: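 Read-out: beta-lactamase FRET fluorescence after 2 h room-temperature incubation with LiveBLAzer B/G substrate. Cells were HEK293H carrying a UAS-bla reporter for PPARd, treated at 37 C with DMSO-dissolved compounds.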

[17] = target: Peroxisome proliferator-activated receptor delta (Homo sapiens) (UniProt Q03181); assay: qHTS assay to identify small molecule antagonists of the peroxisome proliferator-activated receptor delta (PPARd) signaling pathway (AID 743215; active = well fitted inhibition curve with a large enough effect in the signal ratio in the repeat runs, not every such curve was filed as active; the % refers to the signal ratio;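 also: cells stimulated with agonist L165041 at 300 nM final during compound exposure; series mostly up to about 62 µM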)
Summary of the method: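 Here, a reporter line (HEK293H, beta-lactamase under a UAS) measures PPARd signaling. Compounds are tested against agonist L165041 at 300 nM final concentration over 17 h at 37 C, with fluorescence read after substrate.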

[18] = target: Nuclear receptor ROR-gamma (Homo sapiens) (UniProt P51449); assay: qHTS assay to identify small molecule antagonists of the retinoid-related orphan receptor gamma (ROR-gamma) signaling pathway (AID 1159521; also: nearly all actives have a fitted effect of over 50% in size; also: potency is read from the fitted curve at half-maximal effect)
Summary of the method: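 Antagonist read-out: drop in luminescence (ONE-Glo) from an RORE-LUC reporter in CHO cells with doxycycline-inducible ROR-gamma; 2 hr compound pretreatment, 1 uM doxycycline, 16 hr incubation at 37 C.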

[19] = target: Bile acid receptor (Homo sapiens) (UniProt Q96RI1); assay: qHTS assay to identify small molecule agonists of the farnesoid-X-receptor (FXR) signaling pathway (AID 743220; active = well fitted activation curve with a large enough effect in the signal ratio in the repeat runs, not every such curve was filed as active; the % refers to the signal ratio)
Chain of Bile acid receptor (Homo sapiens) (Q96RI1 whole entry, looked up): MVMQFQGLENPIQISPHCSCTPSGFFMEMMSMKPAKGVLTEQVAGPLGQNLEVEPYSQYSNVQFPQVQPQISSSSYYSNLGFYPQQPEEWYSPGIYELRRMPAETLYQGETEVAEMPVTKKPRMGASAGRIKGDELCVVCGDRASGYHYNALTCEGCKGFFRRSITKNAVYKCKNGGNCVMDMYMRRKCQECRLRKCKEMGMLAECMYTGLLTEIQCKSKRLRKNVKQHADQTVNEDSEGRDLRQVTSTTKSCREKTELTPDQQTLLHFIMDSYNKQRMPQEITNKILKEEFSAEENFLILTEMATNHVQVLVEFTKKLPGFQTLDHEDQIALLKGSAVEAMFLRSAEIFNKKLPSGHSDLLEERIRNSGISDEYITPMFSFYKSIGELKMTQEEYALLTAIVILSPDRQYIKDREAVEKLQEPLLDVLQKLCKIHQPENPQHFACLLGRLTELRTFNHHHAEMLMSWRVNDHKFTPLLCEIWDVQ
Summary of the method: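 FXR-UAS-bla HEK 293T cells carrying a UAS-driven beta-lactamase reporter were plated for 5 h at 37C/5% CO2, then exposed to DMSO-dissolved Tox21 10K compounds for 16 h at 37C. A LiveBLAzer B/G FRET substrate was loaded for 2 h at room temperature before fluorescence reading.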

[20] = target: Bile acid receptor (Homo sapiens) (UniProt Q96RI1); assay: qHTS assay to identify small molecule antagonists of the farnesoid-X-receptor (FXR) signaling pathway (AID 743217; active = well fitted inhibition curve with a large enough effect in the signal ratio in the repeat runs, not every such curve was filed as active; the % refers to the signal ratio)
Summary of the method: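 Test compounds are pin-transferred onto FXR-bla HEK 293T cells, then chenodeoxycholic acid is added at 50 uM final. After 16 h at 37 °C, LiveBLAzer B/G substrate is applied for 2 h at room temperature and fluorescence read.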

Measured: Potency

O=C(O)c1ccc(=O)[nH]c1
not listed: [14] | [15] | [16] | [17] | [18] | [19] | [20]
inactive: all other assays above

CCC(C)Cl (stereo not given)
not listed: [16] | [17] | [18] | [19] | [20]
inactive: all other assays above

CCOC(=O)c1cncn1C(C)c1ccccc1 (stereo not given)
not listed: [5] | [6] | [10] | [14] | [15] | [19] | [20]
inactive: all other assays above

CCOC(C(=O)OCCN(C)C)(c1ccccc1)c1ccccc1
not listed: [13] | [16] | [17] | [18] | [20]
inactive: all other assays above

CC(C)c1ccc(NC(=O)N(C)C)cc1
not listed: [10] | [15] | [19] | [20]
inactive: all other assays above

C=CCN1C[C@H](C)N([C@H](c2ccc(C(=O)N(CC)CC)cc2)c2cccc(OC)c2)C[C@H]1C
not listed: [10] | [11] | [19] | [20]
inactive: all other assays above

CCCCNC(=O)OCC#CI
inactive: [20] | [19] | [4] | [15] | [7] | [9]
active: [6] 48.7 µM and 43.6 µM | [18] 24.2 µM | [11] 54.7 µM

N#CC(C#N)=Cc1ccc(O)c(O)c1
not listed: [10] | [11] | [14] | [19] | [20]
inactive: all other assays above

Cc1nc2ccccc2c(=O)n1-c1ccccc1Cl
not listed: [10] | [13] | [15] | [16] | [17] | [19] | [20]
inactive: all other assays above

CN1C[C@H](C(=O)N[C@]2(C)O[C@@]3(O)[C@@H]4CCCN4C(=O)[C@H](Cc4ccccc4)N3C2=O)C=C2c3cccc4[nH]cc(c34)C[C@H]21
54.7 µM (active) and inactive: [18]
not listed: [5] | [8] | [14] | [16] | [17] | [20]
inactive: all other assays above

O=C(CCl)CCl
active: [9] 43.6 µM | [10] 5.45 µM | [18] 14.2 µM and 12.2 µM
inactive and 54.9 µM (active): [1] | [3]
not listed: [8] | [12] | [19] | [20]
inactive: all other assays above

C[CH2][Hg][S]c1ccccc1C(=O)O
active: [1] 871 nM and 2.11 µM | [2] 2.19 µM and 1.68 µM | [3] 1.55 µM and 2.66 µM | [4] 6.92 µM and 4.22 µM | [5] 3.38 µM | [6] 1.23 µM and 2.11 µM | [15] 3.47 µM and 4.25 µM | [7] 3.47 µM and 6.01 µM | [9] 6.74 µM | [10] 1.09 µM and 1.68 µM | [18] 611 nM and 1.33 µM | [11] 4.36 µM and 3.79 µM
inactive: [14]

O=[N+]([O-])/C=C/c1ccccc1
active: [1] 14 µM and 17.4 µM | [2] 44.4 µM | [3] 19.8 µM and 15.5 µM | [4] 19.8 µM and 38.9 µM | [6] 49 µM | [7] 44.4 µM and 54.9 µM | [10] 11 µM and 13.7 µM
49.8 µM (active) and inactive: [15]
inactive: [19] | [14] | [5] | [9] | [11]

C[C@@H]1C[C@@H]([C@H](O)CC2CC(=O)NC(=O)C2)C(=O)[C@@H](C)C1
active: [18] 383 nM and 137 nM and 237 nM
not listed: [5] | [10] | [12] | [13] | [14] | [16] | [17]
inactive: all other assays above

CCOC(=O)c1cn2nc(OP(=S)(OCC)OCC)cc2nc1C
not listed: [5] | [10] | [13] | [14] | [16] | [18] | [20]
inactive: all other assays above

CCOC(=O)C1OC1(C)c1ccccc1 (stereo not given)
13.9 µM (active) and inactive: [13]
not listed: [5] | [10] | [14] | [16] | [17] | [19] | [20]
inactive: all other assays above
